We go through 21 molecules from PubChem BioAssay (NCI).

The panel holds about 83,000 compounds, 20% with a hit somewhere; the sample as a whole holds those more often.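 The test compound was applied at a single concentration to cells in 96-well plates for 48 hours, and percent growth was recorded.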 Unmarked numbers belong to inactive results. Active and inactive are the calls of the source. The calls were made as follows: active = growth percent below 10; inactive = the rest.

This assay deals with LOX IMVI melanoma. Kind of assay: NCI-60 one-dose screen, 48 h (100 = growth as untreated, 0 = no growth, -100 = all killed). Particulars: 10 µM.
With `CCCCCC(=O)OCCC1CCCCC1`, the growth is 98.6%. Turning to `CC(C)OCC(CCl)OC(=O)Nc1ccccc1` (stereo unspecified), the growth was 97%. The figure for `Oc1cccc(CNC2CCCCC2)c1` is 113%. The figure for `C=CCC(OC(C)=O)c1ccc(OC)c(OC)c1` (stereo unspecified) is 107%; for `COC1OC(CO)C(OC)C(O)C1O` (stereo unspecified) it is 95.6%. Take `O=S(Cc1ccccc1)/C(=C/NC(=S)Nc1ccccc1)c1ccccc1` (stereo unspecified): the growth was 90.9%.

As for `Oc1ccc(N=Cc2ccc(OCc3ccccc3)cc2)cc1`, the growth is 100%. Consider `CCCCCCCCCCCCCCCCCC(=O)NCCNC(=O)CCCCCCCCCCCCCCCCC`, for which the growth is 61.4%. With `O=C1C=C(c2ccccc2)C(O)(c2ccccc2)C1` (stereo unspecified), the growth is 93.6%. For `Nc1ncc([N+](=O)[O-])cn1` the value was 99.7%; for `CCN(C(C)=O)c1ccc([N+](=O)[O-])cc1`, 98.6%; for `C1C[S+]2CC[S+]1CC2`, 95.8%. The figure for `NC(=O)OCCO` is 94.6%; for `COC1CC(OC(=O)c2ccc([N+](=O)[O-])cc2)C(COC(=O)c2ccc([N+](=O)[O-])cc2)O1` (stereo unspecified) it is 103%.

On to `CC(=O)c1cc(O)ccc1O`, for which the growth was 98.9%. The figure for `Cc1c(Cl)cccc1NC(=S)NC(=O)c1ccccc1` is 99.3%; for `Cc1cc(Cl)cc(Cc2cc(Cl)cc(C)c2O)c1O` it is 5.44% (active). `CCCOCc1cn[nH]n1`: the growth is 98.6%. The figure for `Cc1ccc(C(C)C)c(OCC(=O)O)c1` is 102%. The figure for `OC(CBr)CCBr` (stereo unspecified) is 96.1%; for `CC(CCC#N)(CCC#N)C(=O)c1ccccc1` it is 100%.
